Results on 9 molecules are retold here after PubChem BioAssay (EPA / NIEHS).

Results filed as inconclusive are left out. The source made the active and inactive calls. Rule for the calls, unless noted: active = hit-call score of the fitted dose curve at least 0.9, where 1 is the maximum; inconclusive = response in the unintended direction; inactive = score below 0.9.

Experiment [1] concerns the target Myc proto-oncogene protein (Homo sapiens) (UniProt P01106). Briefly: ATG_Myc_CIS: Attagene CIS-FACTORIAL HepG2 Assay for human Myelocytomatosis (Myc) Proto-Oncogene Transcription Factor (AID 2282990; active = hit-call score of the fitted dose curve at least 0.9, where 1 is the maximum; inactive = score below 0.9). Conditions: HepG2, Attagene cis-reporter transcription factor activity; actives raise or lower the signal. The essentials: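 DMSO-normalised, bidirectionally fitted reporter mRNA signal. HepG2 cells transfected with cis reporter constructs, treated 24 h; transcripts detected by RT-PCR, 6-FAM primer extension and CE.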

Experiment [2] can be described thus: ATG_NRF2_ARE_CIS: Attagene CIS-FACTORIAL HepG2 Assay for human Nuclear Factor Erythroid 2 Related Factor 2 (NFR2) response to Antioxidant Response Elements (ARE) (AID 2282992; active = hit-call score of the fitted dose curve at least 0.9, where 1 is the maximum; inactive = score below 0.9;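 for AC50: reporter mRNA level measured by RT-PCR and capillary electrophoresis fluorescence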). To be noted: HepG2 Attagene ARE/NRF2 reporter, transcription factor activity; actives raise or lower the signal. In outline: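 Multiplexed reporter mRNA profiling in HepG2 after a 24 h chemical exposure. Curves fitted in both directions relative to DMSO negative control.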

Experiment [3] is described as follows: ATG_Oct_MLP_CIS: Attagene CIS-FACTORIAL HepG2 Assay for human Octamer-Binding Transcription Factor (Oct) (AID 2282993; active = hit-call score of the fitted dose curve at least 0.9, where 1 is the maximum; inactive = score below 0.9). Conditions: HepG2 Attagene cis-factorial Oct reporter, mRNA; actives raise or lower the signal. In outline:
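HepG2 cells transiently transfected with cis-element-driven reporter transcription units (endogenous TF activity); 24 h compound exposure. Reporter mRNA quantified by RT-PCR, 6-FAM labelling, HpaI digestion and capillary electrophoresis; bidirectional fit versus DMSO baseline.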

In experiment [4] the target is Cellular tumor antigen p53 (Homo sapiens) (UniProt P04637). Put plainly: ATG_p53_CIS: Attagene CIS-FACTORIAL HepG2 Assay for human p53 Transcription Factor (AID 2282994; active = hit-call score of the fitted dose curve at least 0.9, where 1 is the maximum; inactive = score below 0.9). Conditions: HepG2 p53 cis-element reporter, Attagene mRNA; actives raise or lower the signal. In outline:
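Multiplexed reporter mRNA assay in human HepG2 liver cells; cis-regulated units report endogenous factor activity. Values come from bidirectional curve fitting against DMSO negative control after 24 h treatment.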

Experiment [5] addresses human Peroxisome Proliferator-activated Receptor alpha (PPARa), PPARA (gene 5465) (UniProt Q07869). Put plainly: ATG_PPARa_TRANS: Attagene TRANS-FACTORIAL HepG2 Assay for human Peroxisome Proliferator-activated Receptor alpha (PPARa) (AID 2283001). In outline: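 Gain-of-signal endpoint: reporter mRNA induction relative to DMSO, detected by fluorescent RT-PCR and capillary electrophoresis. HepG2 cells transiently carried GAL4-UAS-driven reporter units plus NR-Gal4 fusion; exposure lasted 24 h.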

Experiment [6] has as its target human Peroxisome Proliferator-activated Receptor delta (PPARd), PPARD (gene 5467) (UniProt Q03181). Briefly: ATG_PPARd_TRANS: Attagene TRANS-FACTORIAL HepG2 Assay for human Peroxisome Proliferator-activated Receptor delta (PPARd) (AID 2283002). The essentials: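 Measured quantity: GAL4-UAS reporter transcript induction in HepG2 after 24 h chemical dosing, with NR-Gal4 chimeras supplied by transient transfection. Detection by RT-PCR and capillary electrophoresis; upward fit against DMSO.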

Experiment [7] has as its target Peroxisome proliferator-activated receptor gamma (Homo sapiens) (UniProt P37231). Put plainly: ATG_PPARg_TRANS: Attagene TRANS-FACTORIAL HepG2 Assay for human Peroxisome Proliferator-activated Receptor-gamma (PPARg) (AID 2283007). The essentials: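 Twenty-four hours after chemical dosing of transiently transfected HepG2 cells, isolated RNA was converted to cDNA, reporter sequences amplified and 6-FAM-labelled, then HpaI-digested and analysed by capillary electrophoresis. Signal increase against DMSO was fitted.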

Experiment [8] addresses Nuclear receptor subfamily 1 group I member 2 (Homo sapiens) (UniProt O75469). Put plainly: ATG_PXR_TRANS: Attagene TRANS-FACTORIAL HepG2 Assay for human Pregnane X Receptor (PXR) (AID 2283008). The essentials: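 Measures mRNA induction of a GAL4-UAS-driven reporter in human HepG2 cells transiently expressing PXR fused to Gal4, following 24 h treatment. DMSO served as negative control and baseline.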

The target of experiment [9] is human Retinoic Acid Receptor beta (RARb), RARB (gene 5915) (UniProt P10826). Put plainly: ATG_RARb_TRANS: Attagene TRANS-FACTORIAL HepG2 Assay for human Retinoic Acid Receptor beta (AID 2283004). In outline: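 Transient transfection of HepG2 with multiple reporter units → chemical dosing, 24 h → total RNA isolation → RT with oligo(dT) → reporter-specific PCR, 6-FAM primer extension, HpaI digest → capillary electrophoresis. Positive direction vs DMSO control.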
Sequence of human Retinoic Acid Receptor beta (RARb), RARB (gene 5915) (P10826 whole entry, looked up): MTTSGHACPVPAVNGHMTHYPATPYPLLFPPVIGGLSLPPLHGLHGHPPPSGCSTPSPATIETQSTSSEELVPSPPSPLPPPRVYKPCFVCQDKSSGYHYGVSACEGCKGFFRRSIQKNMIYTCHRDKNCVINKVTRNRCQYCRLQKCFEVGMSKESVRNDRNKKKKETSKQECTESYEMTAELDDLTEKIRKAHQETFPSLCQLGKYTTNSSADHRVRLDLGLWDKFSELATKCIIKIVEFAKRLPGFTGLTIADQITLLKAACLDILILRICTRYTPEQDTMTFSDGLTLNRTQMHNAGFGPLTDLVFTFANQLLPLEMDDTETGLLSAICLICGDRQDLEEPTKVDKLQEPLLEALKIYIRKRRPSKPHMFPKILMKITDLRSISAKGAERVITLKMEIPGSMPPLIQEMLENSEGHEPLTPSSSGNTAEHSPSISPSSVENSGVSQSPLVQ

In experiment [10] the target is Retinoic acid receptor alpha (Homo sapiens) (UniProt P10276). Put plainly: ATG_RARa_TRANS: Attagene TRANS-FACTORIAL HepG2 Assay for human Retinoic Acid Receptor alpha (RARa) (AID 2283005). The essentials: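 HepG2 cells transiently transfected with multiple reporter units expressing chimeric RARα-GAL4 fusion, with GAL4-UAS-driven reporters. After 24 h compound exposure, reporter mRNA induction quantified by RT-PCR and capillary electrophoresis with fluorescent labeling; gain-of-signal fitted relative to DMSO control.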
Sequence of Retinoic acid receptor alpha (Homo sapiens) (P10276 whole entry, looked up, the tested form may be a part): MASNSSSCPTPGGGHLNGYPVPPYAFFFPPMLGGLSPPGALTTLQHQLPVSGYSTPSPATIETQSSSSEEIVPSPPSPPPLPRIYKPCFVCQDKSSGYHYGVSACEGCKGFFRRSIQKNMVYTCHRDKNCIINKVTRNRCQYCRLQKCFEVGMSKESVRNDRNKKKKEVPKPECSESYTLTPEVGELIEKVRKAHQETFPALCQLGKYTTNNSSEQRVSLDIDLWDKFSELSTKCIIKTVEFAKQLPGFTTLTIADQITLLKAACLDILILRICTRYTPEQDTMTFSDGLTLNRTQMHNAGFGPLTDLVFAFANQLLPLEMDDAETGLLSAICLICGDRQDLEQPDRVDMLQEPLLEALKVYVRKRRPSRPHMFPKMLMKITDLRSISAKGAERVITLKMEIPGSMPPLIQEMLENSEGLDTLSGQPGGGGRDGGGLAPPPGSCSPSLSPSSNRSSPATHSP

Experiment [11] addresses human Retinoic Acid Receptor gamma (RARg), RARG (gene 5916) (UniProt P13631). Briefly: ATG_RARg_TRANS: Attagene TRANS-FACTORIAL HepG2 Assay for human Retinoic Acid Receptor gamma (RARg) (AID 2283009). In outline:
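Transient transfection of HepG2 with multi-reporter constructs, then 24 h chemical treatment. Total RNA isolated, reverse-transcribed, PCR-amplified, fluorescently labelled and resolved by capillary electrophoresis; activity scored as mRNA induction versus DMSO.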

Experiment [12] addresses human RAR-related Orphan Receptor beta (RORb), RORB (gene 6096) (UniProt Q92753). Put plainly: ATG_RORb_TRANS: Attagene TRANS-FACTORIAL HepG2 Assay for human RAR-related Orphan Receptor beta (RORb) (AID 2283010). The essentials: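 Readout is reporter-gene mRNA induction, detected as fluorescence after RT-PCR and capillary electrophoresis, fitted for gain of signal against DMSO controls. Transiently transfected HepG2 liver cells carrying GAL4-UAS reporter constructs were treated for 24 hours.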

The target in experiment [13] is human RAR-related Orphan Receptor gamma (RORg), RORC (gene 6097) (UniProt P51449). Put plainly: ATG_RORg_TRANS: Attagene TRANS-FACTORIAL HepG2 Assay for human RAR-related Orphan Receptor gamma (RORg) (AID 2283011). The essentials:
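First, HepG2 liver cells were transfected with GAL4-UAS-driven reporter constructs and the RORg-Gal4 fusion. Next, they were treated with chemical for 24 h. Finally, reporter mRNA was quantified by RT-PCR and capillary electrophoresis, with upward activity fitted against DMSO.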

A short description of experiment [14]: BSK_3C_TissueFactor: BioMAP Diversity Plus: 3C Assay for Tissue Factor Biomarker Activity (AID 2282997; active = hit-call score of the fitted dose curve at least 0.9, where 1 is the maximum; inactive = score below 0.9). Conditions: BioMAP 3C HUVEC, tissue factor biomarker readout; actives raise or lower the signal. The essentials:
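ELISA read-out of Tissue Factor levels on human umbilical vein endothelium collected 24 h after chemical dosing. Gain or loss of signal was fitted relative to DMSO.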

Experiment [15] is described as follows: BSK_3C_uPAR: BioMAP Diversity Plus: 3C Assay for Urokinase-type plasminogen activator receptor (uPAR) Biomarker Activity (AID 2282998; active = hit-call score of the fitted dose curve at least 0.9, where 1 is the maximum; inactive = score below 0.9). To be noted: BioMAP 3C HUVEC, uPAR biomarker ELISA; actives raise or lower the signal. The essentials:
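Primary human umbilical vein endothelial cells, 3C system; surface uPAR measured by ELISA 24 h after dosing. Cytotoxicity via SRB total protein in parallel cultures; bidirectional fit against DMSO.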

Experiment [16] is described as follows: BSK_3C_VCAM1: BioMAP Diversity Plus: 3C Assay for Vascular cell adhesion molecule 1 (VCAM1) Biomarker Activity (AID 2282999; active = hit-call score of the fitted dose curve at least 0.9, where 1 is the maximum; inactive = score below 0.9). To be noted: BioMAP 3C HUVEC, VCAM1 ELISA, cytokine-stimulated; actives raise or lower the signal. In outline: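 Human umbilical vein endothelial cells were dosed with compound for 24 h, after which cell-surface VCAM-1 was quantified by ELISA. Bidirectional curve fitting used DMSO as negative control and activity baseline.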

Experiment [17] can be described thus: BSK_4H_Eotaxin3: BioMAP Diversity Plus: 4H Assay for Eotaxin 3 Biomarker Activity (AID 2283000; active = hit-call score of the fitted dose curve at least 0.9, where 1 is the maximum; inactive = score below 0.9;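 note: CCL26 protein level quantified by ELISA in parallel with SRB cytotoxicity check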). Conditions: primary human endothelial cells (HUVEC); actives raise or lower the signal. The essentials:
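Chemicals were added to human umbilical vein endothelium cultures, and Eotaxin-3 was quantified by ELISA at 24 h. Values were derived by bidirectional fitting with DMSO serving as negative control and activity baseline.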

Experiment [18] is described as follows: BSK_3C_Proliferation: Cell Proliferation Assessment in the BioMAP Diversity Plus: 3C Assay (AID 2283006; active = hit-call score of the fitted dose curve at least 0.9, where 1 is the maximum; inactive = score below 0.9). Conditions: primary human endothelial cells (HUVEC). The essentials: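 Read-out is total protein by SRB absorbance at 560 nm, taken as a proxy for relative cell number. Primary human umbilical vein endothelium cultured below confluence was dosed for 48 h, TCA-fixed and SRB-stained; curves were fitted bidirectionally versus DMSO.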

Sequence of Myc proto-oncogene protein (Homo sapiens) (P01106 whole entry, looked up): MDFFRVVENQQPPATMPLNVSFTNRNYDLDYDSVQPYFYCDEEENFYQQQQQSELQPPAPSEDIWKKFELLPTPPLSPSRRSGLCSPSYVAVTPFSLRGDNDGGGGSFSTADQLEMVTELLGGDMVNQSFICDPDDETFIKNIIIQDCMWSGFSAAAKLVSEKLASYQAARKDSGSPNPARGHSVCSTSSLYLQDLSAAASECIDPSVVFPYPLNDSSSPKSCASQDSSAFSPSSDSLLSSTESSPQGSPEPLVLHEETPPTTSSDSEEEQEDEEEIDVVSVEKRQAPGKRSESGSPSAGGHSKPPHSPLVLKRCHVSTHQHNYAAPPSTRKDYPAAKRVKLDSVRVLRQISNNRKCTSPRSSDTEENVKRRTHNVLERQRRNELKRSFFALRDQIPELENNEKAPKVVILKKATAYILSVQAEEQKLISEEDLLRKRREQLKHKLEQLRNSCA
Sequence of Nuclear receptor subfamily 1 group I member 2 (Homo sapiens) (O75469 whole entry, looked up, the tested form may be a part): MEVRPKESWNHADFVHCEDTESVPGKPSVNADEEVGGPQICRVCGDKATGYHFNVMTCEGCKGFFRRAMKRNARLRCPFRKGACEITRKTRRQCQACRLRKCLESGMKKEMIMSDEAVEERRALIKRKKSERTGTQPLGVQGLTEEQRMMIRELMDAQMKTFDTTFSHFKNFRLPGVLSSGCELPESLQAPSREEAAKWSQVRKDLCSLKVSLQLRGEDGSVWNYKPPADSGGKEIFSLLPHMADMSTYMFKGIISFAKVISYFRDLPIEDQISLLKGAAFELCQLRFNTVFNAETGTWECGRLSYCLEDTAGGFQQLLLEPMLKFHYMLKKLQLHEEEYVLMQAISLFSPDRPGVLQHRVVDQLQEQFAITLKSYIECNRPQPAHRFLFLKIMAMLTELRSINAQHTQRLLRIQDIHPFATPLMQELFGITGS
Sequence of human Retinoic Acid Receptor gamma (RARg), RARG (gene 5916) (P13631 whole entry, looked up): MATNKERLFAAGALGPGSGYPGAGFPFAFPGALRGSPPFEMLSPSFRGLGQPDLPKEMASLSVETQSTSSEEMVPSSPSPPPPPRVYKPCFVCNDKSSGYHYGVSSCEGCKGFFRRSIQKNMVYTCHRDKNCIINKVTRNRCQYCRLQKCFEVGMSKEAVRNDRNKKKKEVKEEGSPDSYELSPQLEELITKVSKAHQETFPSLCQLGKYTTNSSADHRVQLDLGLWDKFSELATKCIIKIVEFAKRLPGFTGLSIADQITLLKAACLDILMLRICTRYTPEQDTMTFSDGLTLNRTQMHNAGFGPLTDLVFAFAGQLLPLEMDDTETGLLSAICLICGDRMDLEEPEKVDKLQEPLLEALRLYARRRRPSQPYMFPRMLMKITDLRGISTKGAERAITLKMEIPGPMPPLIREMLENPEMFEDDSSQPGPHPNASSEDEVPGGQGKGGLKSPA
Sequence of Cellular tumor antigen p53 (Homo sapiens) (P04637 whole entry, looked up): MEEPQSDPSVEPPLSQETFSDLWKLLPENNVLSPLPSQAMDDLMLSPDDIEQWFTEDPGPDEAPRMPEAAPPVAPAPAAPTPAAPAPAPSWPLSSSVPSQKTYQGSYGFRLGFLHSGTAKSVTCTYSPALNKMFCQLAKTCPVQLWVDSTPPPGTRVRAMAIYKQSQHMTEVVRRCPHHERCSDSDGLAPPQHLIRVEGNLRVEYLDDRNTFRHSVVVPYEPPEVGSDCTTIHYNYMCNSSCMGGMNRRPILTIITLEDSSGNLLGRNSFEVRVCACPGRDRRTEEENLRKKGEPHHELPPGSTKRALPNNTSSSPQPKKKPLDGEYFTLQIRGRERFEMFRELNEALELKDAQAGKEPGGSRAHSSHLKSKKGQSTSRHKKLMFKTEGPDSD
Sequence of human Peroxisome Proliferator-activated Receptor alpha (PPARa), PPARA (gene 5465) (Q07869 whole entry, looked up, the tested form may be a part): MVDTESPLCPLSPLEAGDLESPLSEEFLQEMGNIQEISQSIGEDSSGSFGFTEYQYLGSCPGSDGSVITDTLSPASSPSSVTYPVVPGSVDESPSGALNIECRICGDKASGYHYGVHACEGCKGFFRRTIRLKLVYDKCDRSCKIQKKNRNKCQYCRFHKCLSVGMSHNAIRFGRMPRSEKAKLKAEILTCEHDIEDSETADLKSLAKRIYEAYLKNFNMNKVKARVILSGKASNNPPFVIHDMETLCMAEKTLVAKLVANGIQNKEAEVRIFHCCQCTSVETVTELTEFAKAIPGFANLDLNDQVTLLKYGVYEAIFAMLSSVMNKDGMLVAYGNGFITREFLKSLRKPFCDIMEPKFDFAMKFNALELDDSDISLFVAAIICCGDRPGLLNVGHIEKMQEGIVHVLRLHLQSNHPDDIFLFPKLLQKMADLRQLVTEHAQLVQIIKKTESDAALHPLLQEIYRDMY
Sequence of Peroxisome proliferator-activated receptor gamma (Homo sapiens) (P37231 whole entry, looked up): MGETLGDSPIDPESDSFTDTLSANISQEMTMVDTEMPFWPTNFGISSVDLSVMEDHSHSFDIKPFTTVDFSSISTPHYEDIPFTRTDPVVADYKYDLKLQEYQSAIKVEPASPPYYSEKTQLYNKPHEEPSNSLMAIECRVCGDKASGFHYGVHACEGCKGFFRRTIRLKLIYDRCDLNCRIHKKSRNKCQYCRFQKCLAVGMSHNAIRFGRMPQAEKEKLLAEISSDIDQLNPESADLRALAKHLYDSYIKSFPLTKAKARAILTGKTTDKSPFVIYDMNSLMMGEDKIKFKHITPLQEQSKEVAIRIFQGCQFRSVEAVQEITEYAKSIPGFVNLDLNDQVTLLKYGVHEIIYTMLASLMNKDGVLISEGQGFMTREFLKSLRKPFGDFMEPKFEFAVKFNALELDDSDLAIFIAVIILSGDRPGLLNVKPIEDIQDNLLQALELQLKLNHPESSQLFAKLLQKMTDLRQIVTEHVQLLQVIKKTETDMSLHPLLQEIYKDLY
Sequence of human Peroxisome Proliferator-activated Receptor delta (PPARd), PPARD (gene 5467) (Q03181 whole entry, looked up, the tested form may be a part): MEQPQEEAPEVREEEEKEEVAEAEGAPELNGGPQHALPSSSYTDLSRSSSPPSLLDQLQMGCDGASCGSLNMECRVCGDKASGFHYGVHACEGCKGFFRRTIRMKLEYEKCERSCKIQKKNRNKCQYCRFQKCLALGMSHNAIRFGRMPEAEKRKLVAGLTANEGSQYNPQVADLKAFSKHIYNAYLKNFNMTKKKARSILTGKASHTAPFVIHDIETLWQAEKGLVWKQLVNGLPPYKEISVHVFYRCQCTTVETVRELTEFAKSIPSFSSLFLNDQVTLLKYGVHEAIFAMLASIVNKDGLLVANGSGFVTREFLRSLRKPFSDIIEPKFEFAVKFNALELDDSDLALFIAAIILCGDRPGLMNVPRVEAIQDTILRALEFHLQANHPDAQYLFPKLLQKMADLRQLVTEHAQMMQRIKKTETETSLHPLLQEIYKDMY
Sequence of human RAR-related Orphan Receptor beta (RORb), RORB (gene 6096) (Q92753 whole entry, looked up, the tested form may be a part): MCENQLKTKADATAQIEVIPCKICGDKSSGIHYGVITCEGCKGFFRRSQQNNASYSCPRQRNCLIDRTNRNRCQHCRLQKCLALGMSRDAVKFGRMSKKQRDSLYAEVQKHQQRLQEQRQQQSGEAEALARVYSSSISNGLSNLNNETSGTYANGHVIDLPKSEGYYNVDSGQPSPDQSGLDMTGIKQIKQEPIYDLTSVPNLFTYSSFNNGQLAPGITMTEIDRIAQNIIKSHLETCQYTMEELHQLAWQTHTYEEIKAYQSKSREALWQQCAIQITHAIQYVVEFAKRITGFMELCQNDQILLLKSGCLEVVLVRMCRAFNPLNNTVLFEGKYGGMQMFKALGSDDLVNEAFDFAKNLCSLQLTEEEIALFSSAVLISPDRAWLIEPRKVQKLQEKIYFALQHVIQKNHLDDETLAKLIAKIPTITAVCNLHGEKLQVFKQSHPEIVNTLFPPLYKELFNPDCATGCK

Regarding `Clc1ccc(C(c2ccccc2Cl)C(Cl)Cl)cc1` (configuration not stated), the result in experiment [1], in experiment [4], in experiment [5], in [6] and in [7] was inactive. Further, the AC50 in experiment [2] is 52 µM (active); in [3] it was 26.7 µM (active); in experiment [8] it was 1.92 µM (active).

For the molecule `O=C(O)c1ccc(O)cc1`, the call in experiment [1], in experiment [2], in experiment [3], in experiment [4], in [5] and in experiment [6] was inactive. Moreover, the molecule was classed as inactive in experiment [9], in [10], in experiment [7], in experiment [8], in [11] and in experiment [12]. Further, the outcome in [13] was inactive.

`CCCCOC(=O)CCCCCCCC(=O)OCCCC`: the call in experiment [1], in experiment [2], in experiment [3], in [4], in experiment [14] and in experiment [15] was inactive. Moreover, the outcome in [16], in experiment [17], in experiment [5], in experiment [18] and in experiment [8] was inactive.

Consider `CC[N+](C)(CC)CC`, for which the molecule was called inactive in experiment [1], in experiment [2], in experiment [3], in experiment [4], in [5] and in [10]. Also, the molecule was classed as inactive in [7], in [8] and in experiment [11].

On to `CCCCCCCCC=CCCCCCCCC1=NCCN1CCO`, for which the result in [1], in [2], in experiment [3], in experiment [5], in experiment [6] and in experiment [10] was inactive. For the same molecule, the result in experiment [7] and in experiment [11] was inactive. In experiment [4], the AC50 is 21 µM (active).

As to `COC(=O)C=C(C)CCC=C(C)C`, the molecule was classed as inactive in [1], in [3], in experiment [4], in [5] and in [6]. Further, the AC50 in experiment [2] was 36.1 µM (active); in experiment [7], 44.5 µM (active); in experiment [8], 4.9 µM (active).

In the case of `CCCCCC(=O)CC`, the result in experiment [1], in [2], in experiment [3], in experiment [4], in experiment [5] and in experiment [6] was inactive. Besides, the molecule was classed as inactive in [7].

With `COC(C)(C)CC(C)=O`, the molecule was called inactive in experiment [1], in experiment [2], in [3], in [4], in experiment [5] and in [6]. In addition, the molecule was classed as inactive in [8].

Turning to `CCCCCCCCCCCC(=O)OC[C@@H](O)[C@H]1OC[C@H](O)[C@H]1O`, the molecule was called inactive in experiment [1], in experiment [2], in [3], in [4], in [5] and in experiment [6]. In addition, the molecule was classed as inactive in [9], in experiment [10], in experiment [7] and in [11].

The AC50 is the midpoint of the concentration-response curve, whichever way the signal moves.
